PostGolgi yeast: growth inhibition of a yeast mutant, post-Golgi transport screen. inhibition, % at 10 µM. 0.9% of 98,000 active. post-Golgi transport phenotypic cell assay. AID 739;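 note: yeast cells grown in 1536-well plates; yeast grown about 18 h at 30C before absorbance read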
sEH inhibitor: blocks human soluble epoxide hydrolase activity | inhibition, % at 2 µM | P34913 | 0.34% of 91,000 active | AID 707 | recombinant human sEH enzymatic activity assay; in the data active = inhibition above about 80%
Target sequence (P34913 whole entry, looked up): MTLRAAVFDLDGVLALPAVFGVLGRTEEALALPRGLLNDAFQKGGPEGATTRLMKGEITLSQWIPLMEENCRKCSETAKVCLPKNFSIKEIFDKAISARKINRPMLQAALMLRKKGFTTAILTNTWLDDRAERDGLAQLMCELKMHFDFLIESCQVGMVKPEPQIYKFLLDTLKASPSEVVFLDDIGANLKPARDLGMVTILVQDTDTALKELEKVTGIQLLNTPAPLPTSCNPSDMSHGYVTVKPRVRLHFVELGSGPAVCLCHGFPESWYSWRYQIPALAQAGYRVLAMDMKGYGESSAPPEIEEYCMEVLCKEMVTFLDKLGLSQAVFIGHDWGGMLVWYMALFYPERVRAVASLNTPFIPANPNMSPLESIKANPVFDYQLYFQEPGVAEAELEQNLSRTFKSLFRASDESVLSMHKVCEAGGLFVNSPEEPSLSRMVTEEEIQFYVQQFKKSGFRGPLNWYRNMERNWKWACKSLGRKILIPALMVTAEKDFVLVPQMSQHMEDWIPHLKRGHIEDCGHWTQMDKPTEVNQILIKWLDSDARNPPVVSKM
sEH activator: increases human soluble epoxide hydrolase activity; P34913; purified human sEH enzymatic activity, activator screen; activation, % at 2 µM; 0.04% of 91,000 active; AID 717; in the data active = activation above about 37%
PostGolgi ctrl: yeast control strain growth, post-Golgi counter-screen | efflux-deficient yeast background strain, growth absorbance A615, 16 h | inhibition, % at 10 µM | 5% of 98,000 active
Cav3 T inh: human Cav3.2 channel inhibition, primary screen | 4% of 100,000 active | Cav3.2-expressing cells, Fluo-4 calcium fluorescence FDSS; hits give low values | B-score at 10 µM | AID 449739 | O95180;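 active = single-dose well whose peak fluorescence ratio is a statistical outlier from its plate by either plate-standardised score or position-corrected B-score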
Large screens that a line does not name were inactive. Most compounds without a hit are left out; they make up all but 7.8% or so of the library. Cut-off read from the data, not from the text of the source, unless noted: active = inhibition above about 30%; inactive = the rest.

COc1cc(OC)c(OC)cc1/C=N/N(C)c1ccccc1	PostGolgi ctrl 45
CC(C)C(=O)NCCc1nc2ccccc2n1CCCOc1ccc(Cl)cc1	Cav3 T inh -5.6
Cc1sc2ncnc(Nc3ccccc3)c2c1C	PostGolgi ctrl 33
CC1CN(C2CCN(S(=O)(=O)c3ccc4ccccc4c3)CC2)CC(C)O1 (centres undefined)	PostGolgi yeast 83, PostGolgi ctrl 38 (no result: sEH inhibitor, sEH activator)
CCC1CCCCN1C(=O)CSc1nc2ccsc2c(=O)n1Cc1ccccc1 (centres undefined)	Cav3 T inh -4.9
O=C(Nc1nnc(-c2ccccc2Cl)o1)c1ccco1	none
CCOC(=O)c1c(C)cc(C)n2c1nc1ccccc12	none
O=C(C1CC1)N1CCc2cc(Br)cc(S(=O)(=O)NCCN3CCOCC3)c21	none (no result: sEH inhibitor, sEH activator)
Cn1c(=O)n(Cc2ccccc2)c(=O)c2c1nc1n2CCCN1Cc1ccccc1	PostGolgi ctrl 31.8 (no result: Cav3 T inh)
O=C(c1c(F)cccc1F)N(Cc1ccccn1)C1CC1	none
O=c1c2ccccc2ncn1Cc1ccco1	none
O=C(CNS(=O)(=O)c1ccccc1)NCc1ccccn1	none
CC(C)c1nc(NCCN2CCOCC2)c(C#N)c2c1COC(C)(C)C2	PostGolgi ctrl 60.0 (no result: sEH inhibitor, sEH activator)
CCOc1cc(/C=C2/SC(=Nc3ccccc3)N(Cc3cccnc3)C2=O)ccc1OCC#N	none
O=C(N/N=C/c1cccc(Cl)c1Cl)Nc1ccccc1	PostGolgi ctrl 36.2
Cc1ccc(-c2nc(CS(=O)CC(=O)NCc3ccccc3)c(C)o2)cc1 (centres undefined)	none (no result: sEH inhibitor, sEH activator)
O=c1cc(N2CCc3ccccc3C2)[nH]c(=O)n1-c1ccc(Cl)cc1	none
O=C(Cn1cc(C(=O)c2cccs2)c2ccccc21)NCc1ccc2c(c1)OCO2	none (no result: sEH inhibitor, sEH activator)
CCCn1c(CN2CCCCC2C)nc2c1c(=O)n(C)c(=O)n2C (centres undefined)	PostGolgi ctrl 37.4 (no result: sEH inhibitor, sEH activator)
Cc1cc2sc(C(=O)O)c(C)c2s1	none (no result: PostGolgi yeast, PostGolgi ctrl)
CC(C)n1c(NCCc2ccccc2)nc2c1c(=O)n(C)c(=O)n2C	none (no result: PostGolgi yeast, PostGolgi ctrl)
C=CCNC(=O)c1c(N)n(-c2cccc(S(N)(=O)=O)c2)c2nc3ccccc3nc12	none
Cc1cccc2cc(/C=C3\N=C(c4ccccc4)OC3=O)c(N3CCOCC3)nc12	Cav3 T inh -5.97
CCC/C=C(\CCC)C(NS(=O)(=O)c1cccc2cccnc12)c1ccc(C(=O)OC)cc1 (centres undefined)	none (no result: PostGolgi yeast, sEH inhibitor, sEH activator, PostGolgi ctrl)
COc1ccc(OC)c2c(C)cc(N3CCN(C(=O)c4ccc(Cl)cc4)CC3)nc12	none
CC(N=C1NS(=O)(=O)c2ccccc21)c1ccccc1 (centres undefined)	none
COC(=O)C(NC(C)=O)(Nc1nc(C)cs1)C(F)(F)F (centres undefined)	none
CC(C)NC(=O)c1cnc(Sc2ncc(C(F)(F)F)cc2Cl)n1C	none
COc1ccc(-c2nc(CSCC(=O)NC3CCCc4ccccc43)c(C)o2)cc1 (centres undefined)	Cav3 T inh -8.2
CC(c1ccccc1)N1CC(C(=O)N2CCN(c3ccc(F)cc3)CC2)CC1=O (centres undefined)	none
Cc1cccc(OCCCOc2cccc3cccnc23)c1C	none
O=C(NC1CC1)C1=C[C@@H](c2c[nH]c3ccccc23)C[C@@H](OCc2ccc(CO)cc2)O1	none (no result: PostGolgi yeast, sEH inhibitor, sEH activator, PostGolgi ctrl)
CCOc1cc2c3c(c1)C1(C(=O)N3C(C)(C)C=C2C)C(C#N)=C(N)Oc2cc(O)ccc21 (centres undefined)	Cav3 T inh -5.6
O=C(CN1C(=O)C2CC=CCC2C1=O)NC1CCCc2ccccc21 (centres undefined)	none
CCCCOc1ccc2c(C)cc(=O)oc2c1OCCCC	none (no result: PostGolgi yeast, PostGolgi ctrl)
O=C(CCCSc1nc2ccccc2[nH]1)N1CCN(c2ccc([N+](=O)[O-])cc2)CC1	PostGolgi ctrl 32
N#Cc1ccccc1Cn1c(=O)n(C2CCCC2)c(=O)c2ccccc21	PostGolgi ctrl 30, Cav3 T inh -5.1
NC(=O)NC1NC(=O)NC1=O (centres undefined)	none (no result: PostGolgi yeast, sEH inhibitor, sEH activator, PostGolgi ctrl)
CCn1c(=O)n(CC(=O)Nc2cc(OC)c(OC)c(OC)c2)c(=O)c2ccccc21	none
O=C(O)c1cnc(-c2ccccc2)nc1Sc1cccc(Cl)c1	Cav3 T inh -6.28
CCn1nc(NS(=O)(=O)c2ccccc2)c2cc3cccc(C)c3nc21	none
CCCc1nc2ccccc2n1CCOc1ccccc1	Cav3 T inh -5.3
N#Cc1c(SCC(=O)Nc2nccs2)nc2c(c1-c1ccco1)CCCC2	none
COc1ccc(CN2CCN(c3ncccn3)CC2)c(OC)c1	PostGolgi ctrl 41.8 (no result: sEH inhibitor, sEH activator, Cav3 T inh)
CC(C)c1ccc(NC(=O)N(CCc2nc3ccccc3[nH]2)C2CCCC2)cc1	Cav3 T inh -6.6
CCCN1/C(=C2/SC(=S)N(CC)C2=O)C=Cc2ccccc21	none
O=C(O)C[C@H]1c2cc(C(F)(F)F)ccc2S(=O)(=O)N1C1CCCCC1	none (no result: PostGolgi yeast, sEH inhibitor, sEH activator, PostGolgi ctrl)
C=C1[C@@H](OC(C)=O)CC[C@]2(C)[C@@H]1C[C@@H]1C[C@H](OC(C)=O)C(C)=C([C@@H](OC(C)=O)[C@@H]2OC(C)=O)C1(C)C	none (no result: PostGolgi yeast, sEH inhibitor, sEH activator, PostGolgi ctrl)
Cc1ccc2[nH]c(=O)c(CN(Cc3ccco3)C(=O)c3ccncc3)cc2c1	none (no result: sEH inhibitor, sEH activator)
c1coc(CNc2nc3ccccc3n2CCN2CCOCC2)c1	none
COc1cc2c(C(=O)N3CCN(c4ccccc4)CC3)c(C)oc2cc1Br	PostGolgi ctrl 35
COC(=O)c1ccc(COC(=O)c2ccc(-n3cnnn3)cc2)o1	none
CCC(=O)N1N=C(c2ccc(NS(C)(=O)=O)cc2)CC1c1ccc(C)cc1 (centres undefined)	none
Cc1ccccc1S(=O)(=O)Cc1ccc(C(=O)N2CCN(c3cccc(C)c3C)CC2)o1	PostGolgi ctrl 38 (no result: sEH inhibitor, sEH activator)
O=C(Cc1c[nH]c2ccccc12)Nc1nc2ccccc2[nH]1	Cav3 T inh -6.3
O=C(NNC(=S)NC(=O)c1cccnc1)c1ccc(Cl)cc1	none
S=C(Nc1cccc(Cl)c1)Nc1ccccc1Oc1ccccc1	Cav3 T inh -7.23
OCCn1c(-c2ccc3c(c2)OCO3)csc1=Nc1ccccc1	Cav3 T inh -5.4
O=C(NCCC1=CCCCC1)C1CCCN(S(=O)(=O)c2ccccc2)C1 (centres undefined)	sEH inhibitor 84
Cc1cc(C)c(S(=O)(=O)N2CCOC2CNC(=O)C(=O)NCc2cccnc2)c(C)c1 (centres undefined)	none (no result: PostGolgi yeast, sEH inhibitor, sEH activator, PostGolgi ctrl)
Cc1cc(-c2ccccc2)nc(N2CCC(C(=O)NCC3CCCCC3)CC2)n1	none (no result: PostGolgi yeast, PostGolgi ctrl, Cav3 T inh)
O=C(Nc1ccc(Cl)cn1)c1ccc(-c2ccc(Cl)c(Cl)c2)o1	none (no result: PostGolgi yeast, PostGolgi ctrl)
Cc1ccc(CNC(=O)C2CCN(S(=O)(=O)c3c(C)noc3/C=C/c3ccco3)CC2)cc1	PostGolgi ctrl 33
C=CCc1ccc(OCCOCCOc2ccccc2[N+](=O)[O-])c(OC)c1	Cav3 T inh -4.61
CCN(CC(O)Cn1c2ccccc2c2ccccc21)S(=O)(=O)c1ccc(C)cc1 (centres undefined)	PostGolgi ctrl 54.8
Clc1ccc(Cc2nn3c(Cn4nnc5ccccc54)nnc3s2)cc1	none
COC(=O)C1=C(C)NC2=C(C(=O)CC(C)(C)C2)C1c1cn(Cc2ccc(Br)cc2)nc1-c1ccccc1 (centres undefined)	Cav3 T inh -4.7
CCc1ccccc1N1CSC2=C(C#N)C(c3ccccc3F)CC(=O)N2C1 (centres undefined)	PostGolgi ctrl 34 (no result: sEH inhibitor, sEH activator)
CCOC(=O)c1ccc(NC(=O)c2nn(C)cc2Br)cc1	PostGolgi ctrl 35.2
O=C(CP(=O)(c1ccccc1)c1ccccc1)Nn1cnnc1	none
Cc1ccc(Cn2c(SCC(=O)NCc3ccco3)nc3ccsc3c2=O)cc1	none (no result: sEH inhibitor, sEH activator)
Cc1ccc(S(=O)(=O)/N=C(\N)Nc2nc(C)c3ccc(C)cc3n2)cc1	none
